Assay results published in PubChem BioAssay (EPA / NIEHS).
“And” between values parts separate entries of the source, which are not always exact repeats. Equal values may be shown once. Where a structure was tested more than once in an assay, its records may differ in their call. The source made the active and inactive calls. The calls were made as follows: active = hit-call score of the fitted dose curve at least 0.9, where 1 is the maximum; inactive = score below 0.9.

What was measured:
[1] = read-out: Interleukin-6 (IL6), IL6 (gene 3569); experiment: BSK_CASM3C_IL6: BioMAP Diversity Plus: CASM3C Assay for Interleukin-6 (IL6) Biomarker Activity for (AID 2283040); conditions: primary human coronary artery smooth muscle cells; actives raise or lower the signal
[2] = read-out: Tissue plasminogen activator (tPA), PLAT (gene 5327); experiment: BSK_BE3C_tPA: BioMAP Diversity Plus: BE3C Assay for Tissue plasminogen activator (tPA) Biomarker Activity (AID 2283041); conditions: primary human bronchial epithelial cells; actives raise or lower the signal
Summary of the method: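 Using human lung primary bronchial epithelial cells, tPA was measured by ELISA 24 h after dosing; data fitted relative to DMSO.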

[3] = read-out: Interleukin-8 (IL8), CXCL8 (gene 3576); experiment: BSK_CASM3C_IL8: BioMAP Diversity Plus: CASM3C Assay for Interleukin-8 (IL8) Biomarker Activity (AID 2283042); conditions: primary human coronary artery smooth muscle cells; actives raise or lower the signal;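 also: IL-8 protein level quantified by ELISA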
[4] = read-out: Human Leukocyte Antigen - DR isotype (HLADR), HLA-DRA (gene 3122); experiment: BSK_CASM3C_HLADR: BioMAP Diversity Plus: CASM3C Assay for Human Leukocyte Antigen - DR isotype (HLADR) Biomarker Activity (AID 2283043); conditions: primary human coronary artery smooth muscle cells; actives raise or lower the signal;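 also: cell-surface HLA-DR protein level quantified by ELISA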
[5] = read-out: Macrophage colony-stimulating factor (MCSF), CSF1 (gene 1435); experiment: BSK_CASM3C_MCSF: BioMAP Diversity Plus: CASM3C Assay for Macrophage colony-stimulating factor (MCSF) Biomarker Activity (AID 2283044); conditions: primary human coronary artery smooth muscle cells; actives raise or lower the signal;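 also: M-CSF protein amount quantified by ELISA after 24 h exposure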
[6] = read-out: Low-density lipoprotein receptor (LDLR), LDLR (gene 3949); experiment: BSK_CASM3C_LDLR: BioMAP Diversity Plus: CASM3C Assay for Low-density lipoprotein receptor (LDLR) Biomarker Activity (AID 2283045); conditions: primary human coronary artery smooth muscle cells; actives raise or lower the signal;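 also: LDLR protein level on the cell surface quantified by ELISA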
[7] = read-out: Monocyte Chemoattractant Protein-1 (MCP1), CCL2 (gene 6347); experiment: BSK_CASM3C_MCP1: BioMAP Diversity Plus: CASM3C Assay for Monocyte Chemoattractant Protein-1 (MCP1) Biomarker Activity (AID 2283046); conditions: primary human coronary artery smooth muscle cells; actives raise or lower the signal;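 also: MCP-1 level quantified by ELISA 24 h after dosing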
[8] = BSK_CASM3C_Proliferation: Cell Proliferation Assessment in the BioMAP Diversity Plus: CASM3C Assay (AID 2283047); conditions: primary human coronary artery smooth muscle cells;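 also: sulforhodamine B total protein stain as relative cell number at 560 nm; sub-confluent cells exposed 48 h before staining; fitted both ways against DMSO so gain or loss of cell number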
[9] = read-out: Monokine induced gamma interferon (MIG), CXCL9 (gene 4283); experiment: BSK_CASM3C_MIG: BioMAP Diversity Plus: CASM3C Assay for Monokine induced gamma interferon (MIG) Biomarker Activity (AID 2283048); conditions: primary human coronary artery smooth muscle cells; actives raise or lower the signal;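 also: MIG protein level measured by ELISA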
[10] = read-out: serum amyloid A (SAA), SAA1 (gene 6288); experiment: BSK_CASM3C_SAA: BioMAP Diversity Plus: CASM3C Assay for serum amyloid A (SAA) Biomarker Activity (AID 2283049); conditions: primary human coronary artery smooth muscle cells; actives raise or lower the signal;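 also: SAA protein level quantified by ELISA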
[11] = BSK_CASM3C_SRB: Viability Assessment in the BioMAP Diversity Plus: CASM3C Assay (AID 2283050); conditions: primary human coronary artery smooth muscle cells;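 also: total protein by SRB staining as cytotoxicity measure in parallel cultures; cells exposed to compound for 24 h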
[12] = read-out: Thrombomodulin, THBD (gene 7056); experiment: BSK_CASM3C_Thrombomodulin: BioMAP Diversity Plus: CASM3C Assay for Thrombomodulin Biomarker Activity (AID 2283051); conditions: primary human coronary artery smooth muscle cells; actives raise or lower the signal;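 also: thrombomodulin protein level measured by ELISA 24 h after dosing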
[13] = read-out: Tissue Factor, F3 (gene 2152); experiment: BSK_CASM3C_TissueFactor: BioMAP Diversity Plus: CASM3C Assay for Tissue Factor Biomarker Activity (AID 2283052); conditions: primary human coronary artery smooth muscle cells; actives raise or lower the signal;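 also: cell surface tissue factor protein level read by ELISA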
[14] = read-out: Interferon-gamma inducible Protein 10 (IP10), CXCL10 (gene 3627); experiment: BSK_hDFCGF_IP10: BioMAP Diversity Plus: hDFCGF Assay for Interferon-gamma inducible Protein 10 (IP10) Biomarker Activity (AID 2283053); conditions: primary human foreskin fibroblasts; actives raise or lower the signal
Summary of the method: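 Chemical-treated human skin fibroblasts (primary) were sampled at 24 h for IP-10 by ELISA. Both increases and decreases relative to DMSO were scored.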

[15] = read-out: Urokinase-type plasminogen activator receptor (uPAR), PLAUR (gene 5329); experiment: BSK_CASM3C_uPAR: BioMAP Diversity Plus: CASM3C Assay for Urokinase-type plasminogen activator receptor (uPAR) Biomarker Activity (AID 2283054); conditions: primary human coronary artery smooth muscle cells; actives raise or lower the signal;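 also: cell-surface uPAR protein level quantified by ELISA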
[16] = read-out: Vascular cell adhesion molecule 1 (VCAM1), VCAM1 (gene 7412); experiment: BSK_CASM3C_VCAM1: BioMAP Diversity Plus: CASM3C Assay for Vascular cell adhesion molecule 1 (VCAM1) Biomarker Activity (AID 2283055); conditions: primary human coronary artery smooth muscle cells; actives raise or lower the signal;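 also: VCAM-1 protein level quantified by ELISA on the cells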
[17] = read-out: Collagen III, COL3A1 (gene 1281); experiment: BSK_hDFCGF_CollagenIII: BioMAP Diversity Plus: hDFCGF Assay for Collagen III Biomarker Activity (AID 2283056); conditions: primary human foreskin fibroblasts; actives raise or lower the signal
Summary of the method: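 Cells: human foreskin fibroblasts, primary. Dosing followed by 24 h incubation, then ELISA for collagen III. Both increases and decreases scored relative to DMSO.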

[18] = read-out: Epidermal growth factor receptor (EGFR), EGFR (gene 1956); experiment: BSK_hDFCGF_EGFR: BioMAP Diversity Plus: hDFCGF Assay for Epidermal growth factor receptor (EGFR) Biomarker Activity (AID 2283057); conditions: primary human foreskin fibroblasts; actives raise or lower the signal
Summary of the method: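 Cell-based multiplexed assay in primary human foreskin fibroblasts. EGFR is read by ELISA 24 h after treatment and compared with DMSO controls.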

[19] = read-out: Interleukin-8 (IL8), CXCL8 (gene 3576); experiment: BSK_hDFCGF_IL8: BioMAP Diversity Plus: hDFCGF Assay for Interleukin-8 (IL8) Biomarker Activity (AID 2283058); conditions: primary human foreskin fibroblasts; actives raise or lower the signal
Summary of the method: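 IL-8 levels from compound-treated primary human fibroblasts were read by ELISA at 24 h, with DMSO serving as baseline for bidirectional fitting.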

[20] = BSK_hDFCGF_Proliferation: Cell Proliferation Assessment in the BioMAP Diversity Plus: hDFCGF Assay (AID 2283059); conditions: primary human foreskin fibroblasts;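 also: curves fitted for both rise and fall of signal versus DMSO baseline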
Summary of the method: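 Primary human foreskin fibroblasts, sub-confluent; […]; 10% TCA fix, 0.1% SRB stain, A560 total protein. Gain/loss fitted bidirectionally vs DMSO control.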

Measured: AC50

CCC1(C)C(=O)N(Cl)C(=O)N1Cl (stereo not given)
not listed: [19] | [20]
inactive: all other assays above

Oc1ccccc1Cc1ccccc1O
inactive: [1] | [3] | [4] | [5] | [6] | [7] | [8] | [9] | [10] | [11] | [12] | [13] | [14] | [15] | [16] | [17] | [18]
active: [2] 13.4 µM and 10.2 µM | [16] 0.239 µM

O=C(O)C(F)(F)C(F)(F)C(F)(F)C(F)(F)C(=O)O
not listed: [19] | [20]
inactive: all other assays above

CCc1cccc(C)c1N(C(=O)CS(=O)(=O)O)C(C)COC (stereo not given)
not listed: [19] | [20]
inactive: all other assays above

CC=C(C)C(C)=O
active: [12] 3.97 µM | [17] 3.97 µM
not listed: [19] | [20]
inactive: all other assays above

COc1ccc(C(=O)c2ccccc2)c(O)c1
active: [13] 20 µM
not listed: [19] | [20]
inactive: all other assays above

Nc1nc(N)nc(-c2ccccc2)n1
active: [13] 0.0609 µM | [16] 0.268 µM
inactive: [1] | [2] | [3] | [4] | [5] | [6] | [7] | [8] | [9] | [10] | [11] | [12] | [13] | [14] | [15] | [16] | [17] | [18] | [19] | [20]

O=C1CCCCCCCCCCC1
not listed: [19] | [20]
inactive: all other assays above

COC(OC)(C(=O)c1ccccc1)c1ccccc1
not listed: [19] | [20]
inactive: all other assays above

CC(CCC(=O)O)(c1ccc(O)cc1)c1ccc(O)cc1
not listed: [19] | [20]
inactive: all other assays above

CC=C(C)C=CC=C(C)C
active: [2] 3.97 µM | [4] 3.97 µM | [5] 0.46 µM | [8] 24 µM | [13] 3.97 µM | [16] 16.8 µM
not listed: [19] | [20]
inactive: all other assays above

Oc1ccc(/C=C/c2cc(O)cc(O)c2)cc1
active: [1] 13.6 µM | [8] 10.5 µM | [10] 15.9 µM | [13] 7.96 µM
not listed: [19] | [20]
inactive: all other assays above

CCCCCCCO
not listed: [19] | [20]
inactive: all other assays above

C=C(C)C(=O)OCCCCCCCCCCCC
not listed: [19] | [20]
inactive: all other assays above

COc1ccc(C(=O)/C(Br)=C\C(=O)O)cc1
inactive: [2] | [10] | [12] | [17] | [18]
active: [1] 20 µM and 23.2 µM | [2] 4.45 µM | [3] 35.4 µM and 29.1 µM | [4] 6.86 µM and 20.6 µM | [5] 20 µM and 29.7 µM | [6] 13.2 µM and 26.7 µM | [7] 30 µM and 31.1 µM | [8] 4.88 µM and 24.3 µM | [9] 29.2 µM and 31 µM | [10] 11.4 µM | [11] 23.8 µM and 28.8 µM | [13] 4.22 µM and 11.4 µM | [14] 33.1 µM and 32.6 µM | [15] 13.4 µM and 30.6 µM | [16] 12 µM and 20 µM | [17] 13.6 µM | [18] 29.1 µM | [20] 29.4 µM and 20 µM

C=CCCCCCCCCC=O
not listed: [19] | [20]
inactive: all other assays above

CC(C)CCCCCOC(=O)CS
not listed: [19] | [20]
inactive: all other assays above

CC/C=C\CCOC(=O)c1ccccc1O
active: [1] 3.97 µM | [2] 20 µM | [4] 32.9 µM | [5] 31.6 µM | [6] 14.4 µM | [7] 20 µM | [10] 20 µM | [11] 34.5 µM | [13] 20 µM | [14] 13.7 µM | [15] 36.3 µM | [16] 32.1 µM | [17] 11.8 µM
inactive: [3] | [8] | [9] | [12] | [18]

CC(c1cc(C(C)(C)C)cc(C(C)(C)C)c1O)c1cc(C(C)(C)C)cc(C(C)(C)C)c1O
not listed: [19] | [20]
inactive: all other assays above

C[N+](C)(C)CCCNS(=O)(=O)C(F)(F)C(F)(F)C(F)(F)C(F)(F)C(F)(F)C(F)(F)C(F)(F)C(F)(F)F
inactive: [1] | [3] | [4] | [5] | [7] | [8] | [9] | [10] | [11] | [12] | [13] | [15] | [16] | [18]
active: [2] 17.1 µM and 18.5 µM | [5] 16.8 µM | [6] 19.5 µM and 26.4 µM | [10] 7.89 µM | [12] 30 µM | [14] 48.5 µM and 48.9 µM | [17] 11.4 µM and 5.3 µM

CCCCCCCCCCCC(=O)N(C)CC(=O)O
inactive: [1] | [2] | [3] | [4] | [5] | [6] | [7] | [8] | [9] | [10] | [11] | [12] | [13] | [14] | [15] | [16] | [18]
active: [9] 30.9 µM | [17] 8.61 µM and 24.7 µM

Cc1ccc([N+](=O)[O-])cc1N
not listed: [19] | [20]
inactive: all other assays above

CCCCC1C(=O)N(c2ccccc2)N(c2ccccc2)C1=O
not listed: [19] | [20]
inactive: all other assays above

Clc1cc(Cl)c(Cl)c(Cl)c1Cl
not listed: [19] | [20]
inactive: all other assays above

c1ccc(Nc2cccc3ccccc23)cc1
active: [1] 13.4 µM and 12.9 µM | [2] 30.6 µM and 32.2 µM | [5] 20 µM and 149 nM | [7] 29.9 µM and 28.9 µM | [8] 7.17 µM and 25.9 µM | [11] 31.3 µM | [12] 10.1 µM and 7.36 µM | [13] 2.1 µM | [14] 30.3 µM and 34.6 µM | [15] 10.5 µM | [16] 7.35 µM | [17] 17.3 µM and 13.9 µM | [18] 32.5 µM
inactive: [3] | [4] | [6] | [9] | [10] | [11] | [13] | [15] | [16] | [18]

Fc1ccc(Br)cc1
not listed: [19] | [20]
inactive: all other assays above

C=CC(=O)NCOCCCC
not listed: [19] | [20]
inactive: all other assays above
